Sampled rows, rich in hits. Any-hit rate of the full collection: about 7.9%.
MARV entry inh = blocks Marburg virus binding to or entry into cells; Marburg virus pseudotyped entry inhibition, cell reporter; Potency, µM (highest dose often 37.8 µM), inactives show top-dose activity change, negative = inhibition, usual class: inhibitors; 1.8% of 300,000 active; AID 540276; calls by dose curve; tested in HEK293 cells; also: potency is read from the fitted curve at half-maximal effect
LASV entry inh = inhibitors of Lassa virus binding or cell entry; Lassa virus pseudotype entry inhibition, cell reporter; Potency, µM (series often up to 37.9 µM), inactives show at the top dose activity change, negative = inhibition, actives largely listed as inhibitors; 1.2% of 300,000 active; AID 540256; calls by dose curve; tested in HEK293 cells; also: potency is read from the fitted curve at half-maximal effect; nearly all actives have a fitted effect of over 50% in size
HCMV inh = human cytomegalovirus inhibition | HFF cells, HCMV-luciferase reporter, 72 h; hits give low values | activity change, negative = inhibition, % at 57.5 µM | 4.5% of 410,000 active | AID 1259415; in the data active = activity change below about -60%; inconclusive = no clear call, values can overlap the other calls; inactive = above about -39%
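Screen run at 2 compound doses on HFFs infected with reporter HCMV, MOI 1 PFU/cell. Luciferase activity from cell lysates at 72 h post infection gave inhibition relative to buffer-only and Salinomycin wells.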
FMDV antiviral = blocks foot and mouth disease virus | FMDV antiviral cell-based qHTS | 1.2% of 410,000 active | Potency, µM (titrated, usually from 57.9 µM), for the others: at the top dose activity change, negative = inhibition, actives largely listed as inhibitors; calls by dose curve; tested in HEK293T cells; also: read-out not given here; potency is read from the fitted curve at half-maximal effect; nearly all actives have a fitted effect of over 45% in size
HCV inh = HCV inhibition | Huh7.5.1 HCVcc-Cre infection, luciferase reporter, 44 h | Potency, µM (doses to about 41.8 µM), without a hit: at the highest dose activity change, negative = inhibition, hits mostly inhibitors | 3.4% of 340,000 active; active = well fitted inhibition curve with a large enough effect; inconclusive = small, poorly fitted or top-dose-only effect, or another doubt; inactive = no such curve, though single readings can be large or run the other way; also: potency is read from the fitted curve at half-maximal effect
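Cells (1,000/well) were plated 4 h before compound, then infected with HCVcc-Cre virus (~0.5 moi). After 44 h further culture, infection was read as luciferase luminescence following a 15 min substrate incubation at room temperature.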
* hit, by the source's call; ? = inconclusive; . = no result shown; [ ] = remark or other dose. % is scaled to controls: 0 for no effect and ±100 for the full control effect.

SMILES	MARV entry inh	LASV entry inh	HCMV inh	FMDV antiviral	HCV inh
Cc1ccc2ncccc2c1[N+](=O)[O-]	5%[46.1 µM]	-5%	-23	-12%	5%
Cc1c(C(=O)NCC2(N3CCCCC3)CCCC2)cnn1-c1nccc(-c2ccccc2F)n1	.	.	.	-7%	.
COc1cc(C2C3=C(COC3=O)Oc3cc4c(cc32)OCO4)ccc1OC(C)=O (stereo unspecified)	-10%	-6%[46.1 µM]	-28	-8%	-12%
Cc1ccc(NC(=O)CN2C(=O)C(c3ccccc3)=NC23CCCCC3)cc1C	?	-7%[46.1 µM]	53	-23%	.
COc1cc(=O)n2c(c1C(=O)NCc1ccco1)CCN(Cc1c(F)cccc1F)CC2	.	.	.	-17%	.
O=C(C1CCC(CNS(=O)(=O)c2cccs2)CC1)N1CCN(c2ccc(F)cc2)CC1 (stereo unspecified)	3.2µM*	?	?	?	?
COc1ccccc1N1CCN(C(=O)c2cccc(S(=O)(=O)N3c4ccccc4CC3C)c2)CC1 (stereo unspecified)	?	?	-35	-26%	10µM*
O=C(Nc1ccc(N2CCCCC2)cc1)c1ccc(F)cc1F	?	10µM*	-35	-11%	-7%
O=C(OCCOc1cccc(Cl)c1)c1cc(S(=O)(=O)N2CCOCC2)ccc1F	8%	20%	-7	-21%	25µM*
CC(C)N(Cc1ccccc1)C(=O)COC(=O)c1ccc(O)cc1	.	.	4	-16%	?
Cc1c(C(=O)NCCC2=CCCCC2)oc2ccc(S(=O)(=O)N3CCC4(CC3)OCCO4)cc12	?	?	-27	18µM*	13µM*
Cc1cc(C)c[n+](CC(=O)c2ccc(-c3ccccc3)cc2)c1	?	?	-77*	?	?
CC(C)Cc1ccc(C(C)NC(=O)Cc2ccc(S(=O)(=O)N3CCOCC3)s2)cc1 (stereo unspecified)	?	?	-29	-19%	?
N#Cc1ccc(-c2cccnc2)nc1SCc1ccc(Cl)c(Cl)c1	-1%	0%	-36	-26%	11µM*
CCc1ccc(-c2nc(CN3CCC(C(=O)NCc4ccccc4OC)CC3)c(C)o2)cc1	?	?	-38	?	10µM*
O=C(COC(=O)c1ccc([N+](=O)[O-])cc1)NC12CC3CC(CC(C3)C1)C2	.	.	-8	-10%	5%
CC(=O)NC(C(=O)O)C(C)(C)SN=O (stereo unspecified)	.	.	.	6%	.
CCOc1ccccc1C1CC(=O)Nc2cc3c(cc21)OCO3 (stereo unspecified)	0%	11%	?	10%	11%
CCCc1nc2c(ccc3ccccc32)cc1CC	.	.	?	-12%	-20%
O=C(CSc1ccc([N+](=O)[O-])cc1)c1ccccc1	?	6%	-73*	1%	33%
O=C(Nc1ccc(Cl)cn1)C1CCN(c2ncnc3c2nc2n3CCCCC2)CC1	3.5µM*	-6%[46.1 µM]	-86*	?	10µM*
COc1cccc(C2C(C(=O)Nc3cccnc3)=C(C)Nc3nc(SCc4ccccc4)nn32)c1 (stereo unspecified)	25%[46.1 µM]	-25%[46.1 µM]	1	-15%	.
COc1cccc(/C=C(/C(=O)OCC(=O)NC2CCCCCCC2)c2ccccc2)c1	-12%	-8%	?	?	11µM*
O=C(Nc1ccc(Nc2ccncc2)cc1)c1ccc([N+](=O)[O-])cc1	.	.	-90*	?	11µM*
NC(=O)CC(NC(=O)Cc1cccc2ccccc12)c1ccc(NCCc2ccccc2F)c([N+](=O)[O-])c1 (stereo unspecified)	.	.	-81*	-7%	14%
SMILES	MARV entry inh	LASV entry inh	HCMV inh	FMDV antiviral	HCV inh
Cc1cc2oc(=O)cc(CN3CCCCCCC3)c2cc1Cl	.	.	1	-9%	.
NS(=O)(=O)c1ccc(CCNC(=S)NC2CCCC2)cc1	.	.	80	-5%	9%
CC(=O)Oc1ccc(C2C3=C(CC(C)(C)CC3=O)Nc3cc4c(cc32)OCCO4)cc1 (stereo unspecified)	.	.	-5	-7%	16%
COc1ccc(Sc2nc(-c3ccccn3)ncc2OC)cc1	16µM*	21µM*	?	-21%	?
CC(C)Cn1c(=O)c2sccc2n2c(CCCC(=O)N3CCC(N4CCCCC4)CC3)nnc12	25%[46.1 µM]	28%[46.1 µM]	?	25%	-7%
O=C(c1ccccc1)[C@@H]1[C@@H]2C(=O)N(c3ccc(F)cc3)C(=O)[C@@H]2C2CCCN21 (stereo partly specified)	.	.	-67*	-16%	13%
O=C(CN(c1ccc(Br)cc1)S(=O)(=O)c1ccc(Cl)c([N+](=O)[O-])c1)NCCc1ccccc1	?	24%	-21	-24%	?
COc1ccc(-c2ncccc2O)cc1	25%	18%	-15	4%	18%
Cn1cc([N+](=O)[O-])c(C(=O)Nc2nccs2)n1	.	.	-96*	-11%	?
COc1ccc(NC(=O)CN(c2ccc(OC)c(Cl)c2)S(=O)(=O)c2ccccc2)cc1	.	.	?	20%	?
CC(NC(=O)c1ccco1)c1nnc2n1CCN(Cc1ccc(N3CCCC3)cc1)CC2 (stereo unspecified)	.	.	.	4%	.
CCOC(=O)c1c(NC(=O)c2cc(-c3cccc(Cl)c3)on2)sc(C(C)=O)c1C	-11%[46.1 µM]	-17%[46.1 µM]	6	-5%	.
COc1cnc(-c2ccccn2)nc1Sc1ccc(F)cc1	?	?	?	-20%	0.56µM*
CCOc1ccc(C(=O)NCC(=O)NCC(c2ccccc2OC)N2CCCC2)cc1 (stereo unspecified)	9%	6%	-39	-12%	9%
COc1ccc(COC(=O)C2=C(C)NC(=O)NC2c2ccc(OC)cc2)cc1 (stereo unspecified)	.	.	-64*	?	?
O=C(N/N=C/c1ccccc1O)c1cc[n+]([O-])cc1	1%[46.1 µM]	?	-2	7%	5%
COc1ccc(C(=O)Nc2ccc(OCC(F)(F)C(F)F)c(C(F)(F)F)c2)cc1OC	?	18µM*	-99*	?	11µM*
COc1ccc2c3c(n(C)c2c1)[C@@H](CO)N(Cc1cc(F)ccc1F)CC31CN(C(C)=O)C1	.	.	-36	.	.
CC(C)C(NC(=O)c1ccccc1F)C(=O)NCC(c1ccco1)N1CCCCC1 (stereo unspecified)	?	10%	-64*	2%	0%
O=[N+]([O-])c1ccc(Oc2cccnc2)c([N+](=O)[O-])c1	7.9µM*	?	2	32µM*	?
O=C(Nc1ccc(Cl)c(S(=O)(=O)N2CCOCC2)c1)c1ccc(Cl)nc1	?	?	?	18µM*	11µM*
COc1ccc(N=C2S/C(=C\c3ccc(Cl)c([N+](=O)[O-])c3)C(=O)N2CCN(C)C)cc1	.	.	-39	28µM*	?
Cc1onc(-c2c(Cl)cccc2Cl)c1C(=O)NC(=S)N1CCOCC1	2%	.	-14	-15%	13%
COCCN(C(=O)c1sc2ccccc2c1Cl)c1c(N)n(CC(C)C)c(=O)[nH]c1=O	.	.	-13	-19%	9%
COc1ccccc1-c1nnc(C2CCN(C(=O)c3ccc(C)cc3)CC2)o1	?	4%[46.1 µM]	1	2%	.
COc1ccc(OC)c(NC(=O)c2cc3n(n2)C(C(F)(F)F)CC(c2ccc4c(c2)OCO4)N3)c1 (stereo unspecified)	2%	-7%	-29	0%	32µM*
O=C(CN1C(=O)COc2ccc(S(=O)(=O)N3CCCC3)cc21)NCCc1ccc(Cl)cc1	.	3%[46.1 µM]	-73*	8%	.

Bioassay records from PubChem BioAssay.
